Where “and” joins values, the source holds several entries; their conditions need not be identical. Equal values may be shown once. About 83,000 compounds went through this panel and 20% of them were active in at least one assay; those are over-represented in the sample as a whole.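 Activity criterion: percent growth below 10, measured after cells in 96-well plates were exposed to a single compound concentration for 48 hours.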 Unmarked numbers belong to inactive results. Calls of active or inactive are those of the source.
How the values were obtained:
Test in all cases: NCI-60 one-dose screen, 48 h (100 = growth as untreated, 0 = no growth, -100 = all killed)
Conditions in all cases: 10 µM unless noted
[1] = system: T-47D breast
[2] = system: BT-549 breast
[3] = system: MDA-MB-435 melanoma
[4] = system: SW-620 colon
[5] = system: MCF7 breast
[6] = system: HCT-116 colon
[7] = system: HCC-2998 colon
[8] = system: KM12 colon
[9] = system: MDA-MB-468 breast

Structure (SMILES)	growth [1]	growth [2]	growth [3]	growth [4]	growth [5]	growth [6]	growth [7]	growth [8]	growth [9]
O=C(c1ccc(O)cc1)C1[C@H](c2ccc(Cl)cc2)[C@@H](c2ccccc2)NC12C(=O)Nc1ccc(Br)cc12 (stereo partly drawn)	2.46% (active)	-76.6% (active)	-41.1% (active)	-58.1% (active)	-22.1% (active)	-75% (active)	-88.6% (active)	-25.4% (active)	-61.1% (active)
O=C(CSc1nc2sc3c(c2c(=O)n1-c1ccc(Cl)cc1)CCCC3)NNC(=O)c1ccc(F)cc1	74%	67.3%	98.2%	91%	61.9%	78.3%	113%	101%	95%
CNS(=O)(=O)N1CCc2c(Br)c3c(c(OC)c2C1CCc1ccccc1)OCO3 (stereo not drawn)	6.69% (active)	-68.8% (active)	-67.9% (active)	8.53% (active)	-22.3% (active)	-16.8% (active)	-12.7% (active)	2.02% (active)	-63.1% (active)
CCOc1ccccc1NC(=O)N/C(N)=N/c1nc2ccccc2s1	41.5%	23.1%	-21.6% (active)	25.5%	11%	-5.6% (active)	13.1%	-0.458% (active)	-11.4% (active)
CN(CCSSCCN1CCOCC1)C(=O)Oc1cc2c(c3ccccc13)[C@H](CCl)CN2C(=O)c1cc2cc(OCCCN3CCC3)ccc2[nH]1	-41.9% (active)	-52.5% (active)	-36.5% (active)	-8.71% (active)	-60.8% (active)	-49.1% (active)	-64.7% (active)	-23.5% (active)	-80% (active)
CC1CCc2c(sc3nc(SCC(=O)c4cccc(Br)c4)n(-c4ccccc4)c(=O)c23)C1 (stereo not drawn)	15.9%	78.5%	29.5%	28.5%	56.9%	2.87% (active)	60.6%	89.6%	29.6%
COc1cc(C2CC(c3ccc(C(F)(F)F)cc3)=Nc3c(N)nc(N)nc3N2)ccc1Oc1nc(Nc2ccc(F)cc2)nc(N(C)C)n1 (stereo not drawn)	57.8%	70.3%	59.7%	53.2%	3.18% (active)	-16.4% (active)	-17.8% (active)	32.6%	-8.26% (active)
C/C(=N\Nc1ccc(S(N)(=O)=O)cc1)c1cnn(-c2cc(=O)[nH]c3ccc(Br)cc23)c1C	17.5%	37.7%	4.39% (active)	75.7%	23.1%	58.5%	73.4%	53.7%	-10.8% (active)
COc1ccccc1NC(=O)c1ccc(NC(=O)CCl)s1	40.6%	-57.7% (active)	0.365% (active)	-18.5% (active)	-35% (active)	-68.5% (active)	27.2%	25.8%	-29.6% (active)
O=C(NNC(=O)c1ccc(OCc2nc3ccc(Cl)cc3[nH]2)cc1)Nc1ccc(Cl)c(Cl)c1	-1.89% (active)	119%	26.7%	47%	37.7%	26.1%	70.1%	–	-14.8% (active)
CCCCCCCCc1ccc(C(=O)Nc2ccc(C)cc2C(=O)O)cc1	94%	104%	104%	103%	85.2%	75.5%	106%	–	70.5%
N#C/C(=C1/C(=O)Nc2ccccc21)c1nnc(NC(=O)c2ccc(-n3c(=O)[nH]c4ccccc4c3=O)cc2)s1	6.13% (active)	12.1%	-85.5% (active)	65.4%	7.69% (active)	22.8%	32.5%	21.4%	12.9%
COc1ccc(S(=O)(=O)Nc2ccc(-c3ccc4c(c3)NC(=O)/C4=C\c3ccc[nH]3)cc2)cc1OC	-21% (active)	13.3%	22%	16.1%	-39% (active)	19%	24.2%	33.6%	-56.2% (active)
Cc1nn(-c2ccccc2)c2nc(C)n(CC(=O)N/N=C/c3cccc([N+](=O)[O-])c3)c(=O)c12	77.6%	82.8%	101%	101%	85.5%	87.6%	116%	101%	93.3%
CS(=O)(=O)Nc1cccc(-n2c(COc3ccc(OC(F)(F)F)cc3)nc3ccccc32)c1	62.2% and 85%	98% and 96.5%	102% and 103%	97.3% and 108%	65.6% and 102%	85.9% and 104%	114% and 113%	–	107% and 106%
O=C1Nc2ccccc2/C1=C/C(=O)c1cc2ccccc2oc1=O	83.2%	111%	110%	2.06% (active)	53.3%	66%	140%	95.9%	54.4%
COc1ccc(NC(=O)CSc2nnc(-c3ccc(-c4nc5ccc(Cl)cc5[nH]4)cc3)o2)cc1	75.9%	4.02% (active)	17.8%	20.3%	42.2%	9.94% (active)	109%	29.6%	86.2%
O=C1Nc2ccccc2/C1=C\c1ccc(OCC(=O)c2ccc(Br)cc2)cc1	46.9%	56.6%	70.5%	78.1%	27.4%	55.4%	85.1%	77.3%	52.4%
COc1ccc2oc(=O)c(-c3csc(N/N=C(\C)c4cc(OC)c(OC)c(OC)c4)n3)cc2c1	65.7%	39%	99.2%	108%	79.8%	92.2%	112%	–	79.9%
CN1CCN(C(=O)Oc2cc3c(c4ccccc24)[C@H](CCl)CN3C(=O)c2cc3cc(OCCCN4CCC4)ccc3[nH]2)[C@@H]2CSSC[C@H]21	-5.44% (active)	-49.8% (active)	-36.2% (active)	4.87% (active)	-63.4% (active)	1.54% (active)	-83.3% (active)	-40.5% (active)	-72.1% (active)
CCCSc1nnc(-c2c(C)nc3sccn23)o1	21.2%	109%	105%	104%	23%	95.7%	105%	–	-22.9% (active)
COc1ccc(/C=C/C(=O)c2ccc(S(=O)(=O)NCCNc3nc(N(C)C)nc(N4CCOCC4)n3)cc2)cc1	83.5%	105%	81.8%	68.7%	11.8%	-9.23% (active)	116%	64.8%	76.3%
N#Cc1ccc(C(=O)CSc2nc3c(c(Nc4ccc(S(N)(=O)=O)cc4)n2)CCC3)cc1	71.7%	83.3%	86.6%	47.8%	19.2%	15.7%	15.8%	64.2%	60.4%
COc1c(B(O)O)cc(F)cc1-c1nc2ccc3[nH]ncc3c2c2c1COCC2	62.6%	-7.9% (active)	87.1%	34.3%	44.7%	19.8%	80.3%	–	41.9%
Cn1cc(-c2cc(N)n3nc(-c4c[nH]c5ccc(F)cc45)cc3n2)c2cc(Br)cnc21	54.5%	92.6%	78.8%	17.2%	47.1%	-26.9% (active)	13.8%	3.18% (active)	20.7%
CCCCNC(=S)Nc1ccc(OCc2nc3ccc(Cl)cc3[nH]2)cc1	22.2%	31.7%	29.4%	21.8%	6.29% (active)	11.2%	3.65% (active)	29.3%	3.25% (active)
FC(F)(F)c1cc2c(Cl)ncnc2n1CCC1CCOCC1	66.6%	-41.1% (active)	-29.6% (active)	35%	34.7%	-53.5% (active)	-90.6% (active)	–	-82.9% (active)
CN1CCN(C(=O)Oc2cc3c(c4ccccc24)[C@H](CCl)CN3C(=O)c2cc3cc(OCCCN4CCC4)ccc3[nH]2)[C@H]2CSSC[C@H]21	-12.9% (active)	-36.8% (active)	-70.2% (active)	4.18% (active)	3.7% (active)	6.44% (active)	-47% (active)	–	-78.4% (active)
NNc1ncnc2sc3c(c12)CCN(Cc1ccccc1)C3	24.8%	55%	77.7%	46.6%	9.55% (active)	42.6%	52.1%	53.8%	13.2%
